# Bioassay records as filed in PubChem BioAssay.
# An excerpt weighted towards active compounds, which were near 19% of everything screened.
# HepG2 viability – counter-screen for TGF-b inhibitors: cytotoxicity in HepG2 cells; Potency, µM (doses to about 46.1 µM), without a hit: at the top dose activity change, negative = cytotoxicity, hits mostly cytotoxic; actives 0.76% (n = 410,000); HepG2 CAGA-GFP viability, ATP luminescence, 18 h; also: potency is read from the fitted curve at half-maximal effect
#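 CellTiter-Glo luminescence gave cytotoxicity after 18 hours at 37 degrees C. The cells were HepG2 CAGA-GFP in 1% FBS DMEM, stimulated with 500 pg/mL TGF-beta after compound addition. %Activity was normalised to no-cell wells (complete cell-killing) and DMSO (no toxicity), and curves were fitted and classified.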
# IL1B secr inh – inflammasome signaling inhibition, IL-1 beta readout; THP-1 LPS/ATP IL-1B secretion, AlphaLISA, 16 h; hits give low values; AID 743279; activity change, % at 57.5 µM; actives 4.7% (n = 360,000); in the data active = activity change below about -50%; inconclusive = mostly about -30% to -49%; also: % is scaled to controls: 0 for no effect and ±100 for the full control effect
#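 THP-1 cells pretreated 1 hr with compounds (up to 57.5 uM final), then stimulated with LPS (250 ng/mL final) plus ATP (1.25 mM final); secreted IL-1B measured by AlphaLISA after 16 hr, decreased signal indicating inhibition.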
# TDP1 cell CPT – DT40-hTDP1 cell growth loss with CPT | chicken DT40 Tdp1-/-;hTDP1 cells + 20 nM CPT, ATP luminescence, 48 h | Potency, µM (top dose mostly 46.2 µM), without a hit: at the highest dose activity change, negative = growth inhibition, actives largely listed as inhibitors | actives 12% (n = 420,000); also: potency is read from the fitted curve at half-maximal effect; % is scaled to controls: 0 for no effect and ±100 for the full control effect; nearly all actives have a fitted effect of over 55% in size
#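 Chicken DT40 Tdp1-/- cells stably complemented with human TDP1 were seeded at 400 cells/well in medium containing 20 nM camptothecin, exposed to pin-transferred compounds, and grown at 37 °C for at least 48 hr. Viability was read as ATP luminescence.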
# TGFb SMAD3 inh – blocks TGF-b signaling. actives 1.2% (n = 410,000). Potency, µM (titrated, usually from 46.1 µM), inactives show at the highest dose activity, negative = inhibition, usual class: inhibitors. HepG2 CAGA-GFP TGF-b/SMAD3 reporter, GFP fluorescence, 18 h; TGF-beta stimulated, 500 pg/mL final; also: potency is read from the fitted curve at half-maximal effect; % is scaled to controls: 0 for no effect and ±100 for the full control effect; nearly all actives have a fitted effect of over 65% in size
#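 First, reporter cells (HEPG2 CAGA-GFP) rested 2 h at 37 degrees C. Next, compounds were pinned in and TGF-beta added to 500 pg/mL final. After 18 h, GFP was imaged per cell and summed per well.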
# DT40 TDP1 no CPT – qHTS for Inhibitors of human tyrosyl-DNA phosphodiesterase 1 (TDP1): qHTS in cells in absence of CPT | DT40 Tdp1-/- hTDP1 cells, no CPT, ATP luminescence, 48 h | Potency, µM (series often up to 46.2 µM), inactives show at the top dose activity change, negative = growth inhibition, hits mostly inhibitors | actives 15% (n = 420,000) | AID 686978, 2013; also: potency is read from the fitted curve at half-maximal effect; % is scaled to controls: 0 for no effect and ±100 for the full control effect; nearly all actives have a fitted effect of over 55% in size
#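 Chicken DT40 Tdp1-/- cells stably complemented with human TDP1 were seeded at 400 cells/well with DMSO in place of 20 nM camptothecin. After compound pinning, cells grew at least 48 hr at 37 °C; viability read by CellTiter-Glo luminescence.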
# TDP1 block – TDP1 (human) enzyme inhibition; Q9NUW8; recombinant TDP1, AlphaScreen DNA substrate cleavage; Potency, µM (highest dose often 130 µM), inactives show at the top dose activity change, negative = inhibition, actives largely listed as inhibitors; actives 0.28% (n = 350,000); also: potency is read from the fitted curve at half-maximal effect; % is scaled to controls: 0 for no effect and ±100 for the full control effect; nearly all actives have a fitted effect of over 40% in size
# Target sequence (Q9NUW8 whole entry, looked up): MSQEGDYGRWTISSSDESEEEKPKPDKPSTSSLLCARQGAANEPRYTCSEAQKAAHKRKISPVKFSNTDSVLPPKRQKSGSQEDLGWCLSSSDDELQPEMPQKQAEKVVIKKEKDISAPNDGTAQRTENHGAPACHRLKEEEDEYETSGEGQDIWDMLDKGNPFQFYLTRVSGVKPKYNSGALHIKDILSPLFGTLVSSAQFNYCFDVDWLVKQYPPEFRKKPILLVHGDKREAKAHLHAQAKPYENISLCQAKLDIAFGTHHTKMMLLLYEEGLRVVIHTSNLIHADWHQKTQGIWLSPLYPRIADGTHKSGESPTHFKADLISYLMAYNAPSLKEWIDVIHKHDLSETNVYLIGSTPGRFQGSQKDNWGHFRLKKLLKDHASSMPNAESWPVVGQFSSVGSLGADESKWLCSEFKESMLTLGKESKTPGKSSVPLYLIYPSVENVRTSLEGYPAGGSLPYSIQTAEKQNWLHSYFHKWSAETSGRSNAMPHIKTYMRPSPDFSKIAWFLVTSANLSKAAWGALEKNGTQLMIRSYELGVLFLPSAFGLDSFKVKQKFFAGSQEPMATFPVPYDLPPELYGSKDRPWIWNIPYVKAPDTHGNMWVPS
#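 Here, a 5' biotin and 3' phosphotyrosine-FITC DNA oligonucleotide reports Tdp1 activity: intact substrate bridges AlphaScreen beads, while cleavage leaves a 3' phosphate and drops signal. All incubations at room temperature.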
# * hit, by the source's call; i = inactive; ? = inconclusive; · = no result given; [ ] = remark or other dose. Unless noted, calls follow the shape of the dose curve; as a rule, active = well fitted curve in the direction sought with a large enough effect; inconclusive = small, poorly fitted or top-dose-only effect, or another doubt; inactive = no such curve, though single readings can be large; an effect the other way counts as inactive or inconclusive.
SMILES,HepG2 viability,IL1B secr inh,TDP1 cell CPT,TGFb SMAD3 inh,DT40 TDP1 no CPT,TDP1 block
C[C@@]12CCC[C@@](C)(C(=O)O)C1CC[C@@]13C[C@@H](NCc4ccccc4)[C@@](C)(CCC12)C3 (stereo partly drawn),-1.3%,0.0,?,4.5%,20.6µM*,0.3%
Cc1ncc(CSc2ccc(Cl)cc2)c(CO)c1O,19.5%,?,-27.6%,5.1%,?,·
CSCCC(C(=O)Nc1c(C)cccc1C)n1c(-c2ccc(C(F)(F)F)cc2)nc2ccccc21 (stereo not drawn),·,39.8,-4.9%,·,6.0%,·
CCOc1ccccc1NC(=O)CSc1ccc2nnc(CCNS(=O)(=O)c3ccccc3)n2n1,-9.4%,·,-22.7%,23.3%,-21.1%,5.1%
O=C(CCC1N=C2c3ccccc3N=C(SCc3ccc(F)cc3)N2C1=O)NCc1ccc(F)cc1 (stereo not drawn),-30.6%,·,?,-26.2%,?,-4.4%
O=[N+]([O-])c1cc(-c2nc(-c3ccccc3)no2)ccc1NC1CCCCC1,-7.5%,·,5.3%,-7.8%,-6.5%,8.6%
Cc1cc(C)n(CC(O)COc2cccc(OCC(O)Cn3nc(C)cc3C)c2)n1 (stereo not drawn),-1.3%,5.5,?,?,?,-2.1%
Cc1nc2c(-c3ccc(F)cc3)cnn2c(N)c1-c1ccc(F)cc1,-16.7%,-67.0*,20.6µM*,?,4.61µM*,·
N#C/C(=C\c1coc2ccc(O)cc2c1=O)C(=O)Nc1nc2ccccc2s1,11.2µM*,12.8,9.2µM*,?,?,·
CN(CC(=O)Nc1cccc2ccccc12)C(=O)c1ccc(F)cc1F,-1.9%,0.0,-17.5%,0.6%,2.9%,-0.4%
Cc1ccc(/C=C/c2onc(C)c2S(=O)(=O)N2CCC(C(=O)N(CCC(C)C)Cc3ccco3)CC2)cc1,-9.3%,·,?,-0.5%,16.4µM*,-0.6%
O=C(/C=C/c1c[nH]c2ccccc12)c1ccccc1,-8.1%,4.7,20.6µM*,?,?,0.0%
CCOc1ccc(NC(=O)Nc2ccc3nsnc3c2)cc1,-9.5%,?,?,-20.2%,?,-2.5%
Cc1cc(NCCCN2CCOCC2)n2nc(C)c(-c3ccccc3)c2n1,-16.3%,-14.1,16.4µM*,13.1%,16.4µM*,1.0%
Cc1ccc(NC(=O)c2sc(Cl)nc2-c2ccccc2)cc1,-0.7%,6.9,?,-5.7%,?,-3.0%
CCc1ccc(S(=O)(=O)ON2C(=O)c3ccccc3C2=O)cc1,-3.4%,-28.0,7.31µM*,?,11.6µM*,0.0%
CCC(C)Oc1cccc(C(=O)Nc2ccccc2N2CCOCC2)c1 (stereo not drawn),-28.2%,-5.9,?,-0.4%,18.4µM*,2.2%
OC(COc1ccc2ccccc2c1)Cn1ccnc1 (stereo not drawn),-2.3%,1.5,-16.1%,-2.0%,-20.7%,9.5%
Cc1cccc(N2C(=O)N(Cc3cccc(C#N)c3)c3ccccc3S2(=O)=O)c1,-1.3%,·,?,0.0%,?,-4.4%
Cc1ccc(S(=O)(=O)CC(=O)N2CCN(c3ccc(F)cc3)CC2)cc1,8.8%,0.0,-7.6%,7.8%,-25.4%,2.0%
O=C1NC(=O)/C(=C\c2ccccc2OCc2cccc([N+](=O)[O-])c2)N1,2.9%,1.3,-19.6%,-10.5%,-11.9%,2.7%
Cc1ccn2cc(C(=O)Nc3nnc(C)s3)nc2c1,1.1%,11.8,-17.4%,1.8%,-26.5%,9.8%
COc1ccc(S(=O)(=O)N2CC3CCCN3c3cc(C(F)(F)F)ccc32)cc1 (stereo not drawn),-13.9%,-10.5,20.6µM*,-8.0%,?,4.8%
CCCc1nn2c(=O)cc(COC(=O)c3cccc(NC(=O)c4cccs4)c3)nc2s1,-44.7%,·,?,1.2%,?,1.2%
CCNc1ncc2nc(-c3ccc(OC)cc3)c(=O)n(Cc3ccc(F)cc3)c2n1,·,·,-10.9%,·,6.2%,·
SMILES,HepG2 viability,IL1B secr inh,TDP1 cell CPT,TGFb SMAD3 inh,DT40 TDP1 no CPT,TDP1 block
Cc1ccc2nc(-c3ccc(NC(=O)CNC4CC4)cc3)sc2c1,-50.2%,-3.7,16.4µM*,-19.1%,18.4µM*,2.5%
CCc1ccc2c(c1)C(c1ccncc1)=NNC(c1ccccc1)=N2,-24.0%,-4.9,-24.5%,?,?,2.4%
Cc1cc(OCC(=O)N2CCC(C(=O)O)CC2)c2c(C)cc(=O)oc2c1,-17.4%,6.8,6.5%,2.8%,-6.7%,·
CN(C)S(=O)(=O)c1cccc(C(=O)Nc2n[nH]c(C(F)(F)F)n2)c1,2.3%,20.9,22.2%,-15.8%,-1.2%,·
CCC(CC)C(=O)Nc1ccc(Cl)c(Cl)c1,0.4%,12.9,-28.5%,0.0%,13µM*,-5.6%
CSc1nnc2c3c4c(sc3nc(-n3nc(C)cc3C)n12)COC(C)(C)C4,12.0%,4.6,?,0.0%,29.1µM*,5.9%
COc1ccccc1NC(=O)CCN1CCC(C(N)=O)CC1,-14.6%,·,-17.9%,4.4%,-5.9%,3.1%[12.3 µM]
CCOC(=O)C1=C(C)Nc2ncnn2C1c1cccs1 (stereo not drawn),4.9%,48.2,-23.1%,-19.5%,-9.6%,-2.0%
COc1ccc(C(=O)c2ccc3oc(-c4ccc(OC)cc4)c(-c4ccc(O)cc4)c3c2)cc1,-80.2%,-18.7,?,?,9.2µM*,0.8%
Cc1c(Cl)cccc1NC(=O)CCS(=O)(=O)c1ccc2c(c1)CC(C)N2C(=O)C1CC1 (stereo not drawn),-3.2%,·,5.17µM*,0.8%,4.11µM*,-2.8%
O=C(CCCN1C(=O)c2ccccc2C1=O)Nc1cccc(S(=O)(=O)NC2=NCCC2)c1,-42.1%,23.3,5.9%,-23.2%,-4.2%,-2.6%
Cc1ccccc1OCC(O)Cn1c(SC(C)C)nc2c1c(=O)[nH]c(=O)n2C (stereo not drawn),-29.7%,17.1,?,-17.5%,?,5.0%
O=C(CC(Cl)(Cl)Cl)N1CCN(/[N+]([O-])=N/Oc2ccc([N+](=O)[O-])cc2[N+](=O)[O-])CC1,-111.8%,·,·,?,·,·
COC(=O)C1=C(\O)CCCC/C=C\1C(=O)O,2.82µM*,7.8,1.2%,14.0%,-0.2%,·
CN(C)c1ccc(-c2ccc(C3C4C=CCCC4(C)C(=O)N3Cc3ccccc3)c(F)c2)cc1 (stereo not drawn),-1.7%,·,·,-2.2%,·,21.5%
Nc1ccc(S(=O)(=O)N2CCc3ccccc32)cc1,-0.8%,-4.7,-23.1%,18.9%,-25.4%,·
O=S(=O)(N/N=C/c1ccccc1OCc1ccc(Cl)cc1)c1ccccc1,-4.8%,5.5,?,?,?,2.7%
CCOc1ccc(NC(C(=O)Nc2cccc(C(C)=O)c2)c2ccccc2)cc1 (stereo not drawn),-4.8%,0.0,14.6µM*,-6.6%,14.6µM*,8.2%
